{"source": "ChEMBL document CHEMBL4513155", "about": "“CO-ADD screening of University of Sydney (Australia) compounds” (2021)", "note": "Entries with a potency or affinity are not part of this list."}
{"tested_on": "Klebsiella pneumoniae", "details": "Concentration 32 ug.mL-1; ASSAY_TEST Inhibition of Bacterial Growth; detection method Absorption (OD600); MEDIA CAMHB; plate type 384well; NBS; CORNING #3640; time 18 hr", "units": {"Inhibition": "%"}}
{"smiles": "O.O=C1c2cccc3c(-n4cc(CN5CCCNCCN(Cc6cn(-c7ccc8c9c(cccc79)C(=O)N(CCCO)C8=O)nn6)CCCNCC5)nn4)ccc(c23)C(=O)N1CCCO.[Cl-].[Cl-].[Zn+2]", "Inhibition": 2.32}
{"smiles": "Fc1ccc(CCOc2cncc3nnc(-c4ccc(Cl)cc4)n23)cc1F", "Inhibition": -4.32}
{"smiles": "CN(C)C(COc1cncc2nnc(-c3ccc(C#N)cc3)n12)c1ccc(F)c(F)c1", "note": "(stereo unspecified)", "Inhibition": 3.41}
{"smiles": "Fc1ccc(CCOc2cncc3nnc(-c4ccc(C(F)(F)F)nc4)n23)cc1F", "Inhibition": -0.34}
{"smiles": "COC(COc1cncc2nnc(-c3ccc(C#N)cc3)n12)c1ccc(F)c(F)c1", "note": "(stereo unspecified)", "Inhibition": -1.15}
{"smiles": "N#Cc1ccc(-c2nnc3cncc(OCC(O)c4ccc(F)c(F)c4)n23)cc1", "note": "(stereo unspecified)", "Inhibition": -1.23}
{"smiles": "CCN1C(=O)c2cccc3c(-c4cn(CCN5CCCNCCN(CCn6cc([C@]7(O)CC[C@H]8[C@@H]9CCc%10cc(O)ccc%10[C@H]9CC[C@@]87C)nn6)CCCNCC5)nn4)ccc(c23)C1=O.OCCN1CCN(CCCN2c3ccccc3Sc3ccc(Cl)cc32)CC1.[O-][Cl+3]([O-])([O-])[O-].[O-][Cl+3]([O-])([O-])[O-].[Zn+2]", "Inhibition": -7.97}
{"tested_on": "Candida albicans", "details": "32 ug/mL", "units": {"Inhibition": "%"}}
{"smiles": "O.O=C1c2cccc3c(-n4cc(CN5CCCNCCN(Cc6cn(-c7ccc8c9c(cccc79)C(=O)N(CCCO)C8=O)nn6)CCCNCC5)nn4)ccc(c23)C(=O)N1CCCO.[Cl-].[Cl-].[Zn+2]", "Inhibition": 7.28}
{"smiles": "Fc1ccc(CCOc2cncc3nnc(-c4ccc(Cl)cc4)n23)cc1F", "Inhibition": 7.82}
{"smiles": "CN(C)C(COc1cncc2nnc(-c3ccc(C#N)cc3)n12)c1ccc(F)c(F)c1", "note": "(stereo unspecified)", "Inhibition": 5.98}
{"smiles": "Fc1ccc(CCOc2cncc3nnc(-c4ccc(C(F)(F)F)nc4)n23)cc1F", "Inhibition": 2.23}
{"smiles": "COC(COc1cncc2nnc(-c3ccc(C#N)cc3)n12)c1ccc(F)c(F)c1", "note": "(stereo unspecified)", "Inhibition": 2.84}
{"smiles": "N#Cc1ccc(-c2nnc3cncc(OCC(O)c4ccc(F)c(F)c4)n23)cc1", "note": "(stereo unspecified)", "Inhibition": 4.19}
{"smiles": "CCN1C(=O)c2cccc3c(-c4cn(CCN5CCCNCCN(CCn6cc([C@]7(O)CC[C@H]8[C@@H]9CCc%10cc(O)ccc%10[C@H]9CC[C@@]87C)nn6)CCCNCC5)nn4)ccc(c23)C1=O.OCCN1CCN(CCCN2c3ccccc3Sc3ccc(Cl)cc32)CC1.[O-][Cl+3]([O-])([O-])[O-].[O-][Cl+3]([O-])([O-])[O-].[Zn+2]", "Inhibition": 5.51}
{"tested_on": "Cryptococcus neoformans", "details": "Concentration 32 ug.mL-1; ASSAY_TEST Inhibition of Fungal Growth; detection method Resazurin; Absorption (OD600-OD570); plate type 384well; NBS; CORNING #3640", "units": {"Inhibition": "%"}}
{"smiles": "O.O=C1c2cccc3c(-n4cc(CN5CCCNCCN(Cc6cn(-c7ccc8c9c(cccc79)C(=O)N(CCCO)C8=O)nn6)CCCNCC5)nn4)ccc(c23)C(=O)N1CCCO.[Cl-].[Cl-].[Zn+2]", "Inhibition": -0.18}
{"smiles": "Fc1ccc(CCOc2cncc3nnc(-c4ccc(Cl)cc4)n23)cc1F", "Inhibition": -0.27}
{"smiles": "CN(C)C(COc1cncc2nnc(-c3ccc(C#N)cc3)n12)c1ccc(F)c(F)c1", "note": "(stereo unspecified)", "Inhibition": -16.61}
{"smiles": "Fc1ccc(CCOc2cncc3nnc(-c4ccc(C(F)(F)F)nc4)n23)cc1F", "Inhibition": -5.49}
{"smiles": "COC(COc1cncc2nnc(-c3ccc(C#N)cc3)n12)c1ccc(F)c(F)c1", "note": "(stereo unspecified)", "Inhibition": -10.36}
{"smiles": "N#Cc1ccc(-c2nnc3cncc(OCC(O)c4ccc(F)c(F)c4)n23)cc1", "note": "(stereo unspecified)", "Inhibition": -9.99}
{"smiles": "CCN1C(=O)c2cccc3c(-c4cn(CCN5CCCNCCN(CCn6cc([C@]7(O)CC[C@H]8[C@@H]9CCc%10cc(O)ccc%10[C@H]9CC[C@@]87C)nn6)CCCNCC5)nn4)ccc(c23)C1=O.OCCN1CCN(CCCN2c3ccccc3Sc3ccc(Cl)cc32)CC1.[O-][Cl+3]([O-])([O-])[O-].[O-][Cl+3]([O-])([O-])[O-].[Zn+2]", "Inhibition": 7.03}
